BCLXL inh – inhibitors of human Bcl-xL; GST-Bcl-xL / FITC-Bim BH3 peptide fluorescence polarization; inhibition, % at 10.9 µM; 320,000 tested, 0.7% active;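 active = inhibition above the mean of all tested compounds plus 3 SD, cutoff set per campaign, cut at about 30% in these data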;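 also: 0% = DMSO wells and 100% = unlabeled Bim-BH3 peptide competitor; inhibitors lower millipolarization by displacing the labeled peptide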
MEX-5 binding – C. elegans MEX-5 TCR-2 RNA binding activity. Q9XUB2. MEX-5/FITC-TCR2 RNA binding, fluorescence polarization; hits give low values. activity score (negative = inhibition of binding), % at 10 µM. 300,000 tested, 0.38% active;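 active = inhibition past about -25% in most replicates, and total fluorescence under double the plate's negative control median, limit read from the data; inconclusive = replicates evenly split on the limit, or fluorescence at least double controls; inactive = too little inhibition in most replicates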;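 also: 0% = DMSO and -100% = 5 µM competing unlabeled TCR2 RNA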
EBV gp42 block – EBV gp42 inhibition; Fluorescence polarization binding assay, mP read-out; AID 1085; Q1HVG2; inhibition, % (tested at 21.74 µM); 220,000 tested, 0.42% active; in the data active = inhibition above about 50%
MCL1-BIM inh – MCL1-BIM-BH3 interaction inhibition (human); 320,000 tested, 0.68% active; AID 2057; Q07820; GST-MCL1 / FITC-Bim-BH3 fluorescence polarization; inhibition, % at 10.9 µM;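 active = inhibition above the mean inhibition of all tested compounds plus 3 SD, set per campaign, cut at about 40% in these data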;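 also: 0% = DMSO wells and 100% = unlabeled Bim-BH3 peptide control; higher means more loss of mP so more displacement of Bim peptide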
eLon inh – E. coli protease La inhibition; inhibition, % at 7.94 µM; 360,000 tested, 0.42% active; AID 602123; purified E. coli Lon protease, fluorescence polarization; in the data active = inhibition above about 13%, passing the limit was not always enough;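 also: 0% = enzyme with probe and DMSO and 100% = no enzyme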
GLD-1 RNA inh – GLD-1-TGE RNA interaction inhibition (C. elegans) | purified GLD-1 + fluorescein TGE RNA, fluorescence polarization | inhibition, % at 5.96 µM | 320,000 tested, 0.44% active | AID 2280;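 active = percent inhibition above a per-plate cutoff, the plate mean of test compounds plus 3 SD, cut at about 30% in these data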;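 also: 0% = DMSO wells with GLD-1 and probe and 100% = wells lacking GLD-1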
Target sequence (Q17339 whole entry, looked up): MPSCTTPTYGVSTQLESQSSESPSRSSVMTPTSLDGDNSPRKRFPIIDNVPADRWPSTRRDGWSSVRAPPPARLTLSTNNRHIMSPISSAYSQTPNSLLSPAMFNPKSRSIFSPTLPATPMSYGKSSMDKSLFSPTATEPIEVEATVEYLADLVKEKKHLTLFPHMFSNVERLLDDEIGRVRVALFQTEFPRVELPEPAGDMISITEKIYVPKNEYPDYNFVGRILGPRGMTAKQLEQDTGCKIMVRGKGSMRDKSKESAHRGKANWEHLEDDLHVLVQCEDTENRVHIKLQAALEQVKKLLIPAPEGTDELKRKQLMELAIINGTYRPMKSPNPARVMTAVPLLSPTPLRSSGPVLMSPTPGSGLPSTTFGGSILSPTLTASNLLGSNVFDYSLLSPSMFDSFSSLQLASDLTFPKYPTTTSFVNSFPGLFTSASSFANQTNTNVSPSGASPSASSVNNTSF
Numbers without * were called inactive; ? = inconclusive; / = not tested or not shown; + = active, no number. Shown are actives, neighbours in structure and some others; about 1.5% of the full set was active somewhere.

SMILES | BCLXL inh | MEX-5 binding | EBV gp42 block | MCL1-BIM inh | eLon inh | GLD-1 RNA inh
Cc1ccccc1NC(=S)NCc1ccc2[nH]c3c(c2c1)CCCC3 | 6 | 3 | 0 | 10 | -1 | 7
CCNc1nn2ccccc2c1/C=C(\C#N)C(=O)OCC | 4 | -63* | -14 | -1 | 4 | 14
COc1ccccc1NC(=O)c1ccc(-c2nn(C)c(=O)c3ccccc23)cc1 | 6 | -1 | -29 | -2 | -6 | 0
O=C(Nc1nccs1)c1ccc(-c2ccc(Cl)cc2)o1 | 1 | -4 | 4 | 2 | 7 | -2
O=C(C1=NN(c2ccccc2)C2C(=O)N(c3ccc(Cl)cc3)C(=O)C12)c1ccccc1 (configuration not stated) | 46* | / | 67* | 39 | -25 | 23
O=C(CN1C(=O)c2ccccc2S1(=O)=O)Nc1ncccn1 | 7 | 0 | / | 9 | -1 | 10
N#C/C(=C/c1ccc(-c2cc(C(=O)O)cc(C(=O)O)c2)o1)c1nc2ccccc2s1 | -18 | 16 | -115 | -33 | / | -50
CN1/C(=C\C=C2/C(=O)Oc3ccccc3C2=O)C(C)(C)c2ccccc21 | 47* | 11 | 18 | 8 | / | -127
O=C(O)CC/C(=C\c1ccc(Cl)c([N+](=O)[O-])c1)c1nc2ccccc2s1 | 8 | 2 | -11 | 6 | 1 | -8
Cc1[nH][nH]c(=O)c1C(c1cc([N+](=O)[O-])ccc1O)c1c(C)[nH][nH]c1=O | 11 | -27* | -11 | -1 | -3 | -1
COC(=O)C(Cc1ccccc1)NC(=O)CCNC(=O)c1ccc(Br)cc1 (configuration not stated) | -14 | 2 | / | -15 | -13 | -3
O=C(NCCc1ccc(F)cc1)c1cccc2c1C(=O)c1ccc(N3CCC(Cc4ccccc4)CC3)cc1S2(=O)=O | / | / | / | / | 29* | 145*
O=C(NCCO)c1ccc(Cl)c(Cl)c1 | 3 | 1 | -1 | 7 | 0 | 0
COc1cccc(NC(=O)Cn2c(=O)n(CCC(=O)NC3CCN(Cc4ccccc4)CC3)c(=O)c3ccccc32)c1 | 3 | 0 | -24 | -2 | -4 | 6
COc1ccc(C2C(C#N)=C(N)OC3=C2C(=O)CC(C)(C)C3)c([N+](=O)[O-])c1OC (configuration not stated) | 7 | -5 | -6 | 6 | -5 | 3
CN1C(=O)/C(=C\c2ccc(N(C)C)cc2)OC1=S | / | -89* | / | / | -486 | /
COc1ccccc1C(=O)NC(CCSC)C(=O)OCC(=O)N1CCCC1=O (configuration not stated) | -1 | / | / | -9 | -8 | 2
COC(=O)CSc1nc(NC(C)(C)C)nc(N(C)C)n1 | 6 | 2 | -2 | 2 | 2 | 2
COc1ccc(C(C(=O)NC2CCCC2)N(C(=O)c2ccoc2C)c2cc(C)cc(C)c2)cc1 (configuration not stated) | 52* | 2 | -35 | 7 | -4 | 2
CS(=O)(=O)n1nc(-c2ccc(Cl)cc2)nc1SCc1ccccc1 | -2 | 1 | 87* | -3 | 6 | 6
Cc1cccc(C)c1NC(=O)NN=C1CCCCC1 | 2 | -29* | -20 | -2 | 1 | -6
Cc1c(C(=O)N(CC(C)C)c2c(N)n(Cc3ccccc3)c(=O)[nH]c2=O)sc2nc3n(c(=O)c12)CCC3 | 4 | 4 | / | 4 | 6 | 8
CCCCN1C2=C(C(=O)CCC2)C(c2ccc(Cl)c(Cl)c2)C2=C1c1ccccc1C2=O (configuration not stated) | 44* | -3 | 7 | 43* | 3 | 5
O=C(Cc1cccs1)N1CCN(S(=O)(=O)c2cccc([N+](=O)[O-])c2)CC1 | 3 | 1 | / | 4 | -2 | 6
Cc1ccc2c(c1)N(CC(=O)OCC(=O)NCc1ccccc1)C(=O)CO2 | 0 | 2 | -11 | -2 | -8 | 12
SMILES | BCLXL inh | MEX-5 binding | EBV gp42 block | MCL1-BIM inh | eLon inh | GLD-1 RNA inh
CC1(OC(=O)C2CCCC2)C(=O)C=C2C=C(C3CC3)OC=C2C1=O (configuration not stated) | 50* | -12 | / | 42* | / | 44*
Cc1cccc(NC(=O)CSc2nnnn2C)n1 | 4 | 0 | 75* | 7 | -9 | -1
O=C(COC(=O)COc1cccc(C(F)(F)F)c1)NC1CCCC1 | 3 | 0 | / | 1 | 10 | 6
Cc1ccc(S(=O)(=O)c2ccc([N+](=O)[O-])o2)cc1 | / | / | / | / | -9 | /
Cc1n[nH]c(C)c1Sc1ccccc1N=Cc1cc(Cl)cc([N+](=O)[O-])c1O | 5 | -51* | 6 | 4 | 5 | -1
COc1ccc(C(c2nnnn2C2CCCCC2)N2CCN(C/C=C/c3ccccc3)CC2)cc1 (configuration not stated) | / | / | / | / | 2 | /
O=C(Nc1ccc2c(c1)OCCO2)c1ccccc1F | 7 | -2 | -33 | 1 | -9 | 3
COc1cccc(-c2cc(C(F)(F)F)c3c(N)c(C#N)sc3n2)c1 | 27 | -4 | -37 | 46* | / | -2
COc1ccc(NC(=O)C2(C)CCN2CCOc2ccc(C)cc2)cc1OC (configuration not stated) | / | / | / | / | 4 | /
O=C(/C=C(\O)c1ccccc1)C(=O)NNC(=O)c1ccccc1[N+](=O)[O-] | 6 | -48* | / | 3 | -8 | 8
COc1ccc(C(C)=NNS(=O)(=O)c2ccc(C)cc2)cc1OC | / | / | / | / | -11 | /
COC(=O)c1cc(NC(=O)c2ccccc2)c(=O)oc1/C=C/Nc1ccc(Oc2ccccc2)cc1 | / | -9 | 186* | / | -205 | /
COc1ccc(Cl)cc1NC(=O)CSc1nc2[nH]ncc2c(=O)[nH]1 | / | / | / | / | -17 | /
CCN(CC(=O)Nc1c(C(=O)OC)[nH]c2ccccc12)c1ccc2c(c1)OCO2 | 44* | -6 | 3 | 37 | 10 | 3
O=C(CSc1nnc(-c2ccncc2)n1CC1CCCO1)Nc1nccs1 (configuration not stated) | -2 | 1 | -4 | 2 | 2 | 47*
CC(C)OC(=O)C1OC1(C)c1ccccc1 (configuration not stated) | / | / | / | / | -16 | /
Cc1ccc(CNC(=O)CNC(=O)[C@@H]2Cc3ccccc3CN2)cc1 | 6 | -1 | / | 5 | 2 | -7
CCc1cccc(C)c1NC(=O)c1ccccc1 | -1 | -4 | 1 | -1 | -1 | 6
O=C(NNC(=O)c1cc(-c2ccco2)nc2ccccc12)c1ccccc1 | 35* | 2 | -8 | 39 | -8 | 28
COc1ccc(C(=O)Nc2nc(-c3ccc([N+](=O)[O-])cc3)c(-c3ccccc3)s2)cc1 | -1 | -162* | / | 4 | -3 | 0
CC(C)C(NC(=O)/C(=C/c1ccco1)NC(=O)c1ccc(Br)o1)C(=O)O (configuration not stated) | 35* | -4 | / | 45* | 1 | 16
O=C(O)c1cccc(S(=O)(=O)Nc2ccc([N+](=O)[O-])cc2O)c1 | 9 | -16 | -10 | 2 | 10 | -4
CCC(=O)OC1(C)C(=O)C=C2C=C(c3ccc(C#N)cc3)OC=C2C1=O (configuration not stated) | 19 | -4 | / | 31 | -8 | 14
CC(C)CN(C(=O)C1COc2ccccc2O1)c1c(N)n(CC(C)C)c(=O)[nH]c1=O (configuration not stated) | -1 | / | / | 4 | -4 | 8
C[C@H]1CN([C@@H](C)CO)C(=O)CCCn2nncc2CO[C@@H]1CN(C)Cc1cccc(C(=O)O)c1 | / | / | / | / | -11 | /

Bioassay records: PubChem, several laboratories
